# Source: PubChem (several laboratories)
# MT1-MMP txn act – MT1-MMP promoter reporter activation – cell-based, luciferase luminescence, primary screen; HT1080 MT1-MMP promoter luciferase reporter, overnight; stronger effect = higher value; activation factor at 10 µM; 86,000 tested, 0.16% active; AID 750, 2007;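 active means activation factor of at least 2 for MT1-MMP transcription at 10 µM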
# Her2 expr inh – inhibitors of Her2 protein expression, primary screen, SKBR-3 cells, AlphaScreen, 66K library. AID 645, 2007. HER2 level % of control, % at 10 µM. SKBR-3 HER2 protein level, 18-24 h; stronger effect = lower value. Receptor tyrosine-protein kinase erbB-2 (Homo sapiens), P04626. 65,000 tested, 0.69% active;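 active means HER2 level under 5% of the carrier-only control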;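 further: 100% = DMSO carrier and 0% = 500 nM PU-H71 HSP90 inhibitor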
# FXIIa inh mix – human factor XIIa inhibitors, primary screen, biochemical, pooled compound mixtures, fluorogenic substrate; Coagulation factor XII (Homo sapiens), P00748; purified FXIIa; inhibition, % at 5 µM; 62,000 tested, 0.2% active;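 further: 0% = enzyme without compound and 100% = no enzyme blank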
# Target sequence (P00748 20-372 limits assumed): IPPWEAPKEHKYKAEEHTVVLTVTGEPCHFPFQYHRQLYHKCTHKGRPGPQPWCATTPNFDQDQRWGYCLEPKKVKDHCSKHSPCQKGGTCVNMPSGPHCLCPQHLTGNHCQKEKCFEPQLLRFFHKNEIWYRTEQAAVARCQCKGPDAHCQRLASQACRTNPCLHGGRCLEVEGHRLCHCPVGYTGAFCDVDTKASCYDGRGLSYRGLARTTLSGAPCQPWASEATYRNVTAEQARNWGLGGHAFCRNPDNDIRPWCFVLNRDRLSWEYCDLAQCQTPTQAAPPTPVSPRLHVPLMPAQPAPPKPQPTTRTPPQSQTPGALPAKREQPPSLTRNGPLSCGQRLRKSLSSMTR
# Target sequence (P00748 373-615 limits assumed): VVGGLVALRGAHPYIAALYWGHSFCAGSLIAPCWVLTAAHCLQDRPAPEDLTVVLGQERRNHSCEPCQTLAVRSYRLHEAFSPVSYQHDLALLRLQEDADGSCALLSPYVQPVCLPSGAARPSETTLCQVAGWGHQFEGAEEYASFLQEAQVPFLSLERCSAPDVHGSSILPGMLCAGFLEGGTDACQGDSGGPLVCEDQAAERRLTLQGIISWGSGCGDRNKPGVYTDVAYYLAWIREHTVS
# FXIa inh mix – FXIa protease inhibitors in compound pools, primary screen, biochemical, 10-compound mixtures. Coagulation factor XI (Homo sapiens), P03951. purified FXIa, fluorogenic substrate, pooled mixtures. inhibition, % at 5 µM. 62,000 tested, 0.19% active;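 further: each value is inhibition by a whole ten-compound pool holding the compound; 0% = enzyme with no mixture and 100% = wells lacking enzyme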
# * hit, by the source's call; x = not tested or not shown. In the library only some 0.88% were active in any assay of this set; here they are far more common. Unless noted, no stated cut-off is given here; in the data, active means inhibition above about 20% (passing the limit was not always enough); inactive means the rest.
SMILES,MT1-MMP txn act,Her2 expr inh,FXIIa inh mix,FXIa inh mix
CCCC[C@@H]1C[C@H]1[C@@H](NP(=O)(c1ccccc1)c1ccccc1)c1ccc(Cl)cc1,1.1,x,x,x
CC1N(P(=O)(c2ccccc2)c2ccccc2)CC(O)(c2ccccc2)CC12CC2 (configuration not stated),1.4,x,x,x
C[C@H]1CCC[C@@H](O)CCC/C=C/c2cc(O)cc(O)c2C(=O)O1,0.9,-14.0*,-18.8,10.3
CCCC/C=C/[C@@H](NP(=O)(c1ccccc1)c1ccccc1)c1ccccc1OC,1,x,x,x
CCCN1[C@@H]2C[C@@H](O)CC[C@@H]2C[C@H]1C(=O)OC,1.2,x,x,x
CCCCN1C(=O)NC(=O)C2(Cc3c(nc4c(C)cccn4c3=O)N3CCc4ccccc4C32)C1=O (configuration not stated),1.1,1.2*,3.7,0.3
C[C@H]1CCC[C@H](O)CCCCCc2cc(O)cc(O)c2C(=O)O1,0.8,-10.4*,4.5,7.0
Cc1nc2c(=O)n(C)c(=O)nc-2n(C)n1,0,x,x,x
CN1C(=O)/C(=C/c2ccc(N3CCCCCC3)o2)C(=O)NC1=S,2.2*,x,x,x
Clc1ccc(COC(Cn2ccnc2)c2ccc(Cl)cc2Cl)cc1 (configuration not stated),1,-15.3*,0.1,9.4
Nc1c(C(=O)NC2CCCC2)c2nc3ccccc3nc2n1CC1CCCO1 (configuration not stated),1.1,-28.5*,6.2,1.4
CCn1nc(-c2ccccc2)nc2c(=O)n(C)c(=O)nc1-2,x,-14.1*,8.1,6.6
COC(=O)[C@H]1C[C@H]2CC[C@H](O)C[C@H]2N1CC1CC1,1.1,x,x,x
C[C@H]1CCC/C=C/C2C[C@H](O)CC2[C@H](O)/C=C/C(=O)O1 (some centres not stated),0.4,94.2,9.4,1.0
